For part of these data: Entries with a potency or affinity are not part of this list. The source made the active and inactive calls. Unless noted, the rule behind the calls is not given here.
Assays:
[1] = antimalarial activity against Dd2 strain (AID 2302;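 active = growth inhibition above 50% at the single 2 µM test dose, taken to imply half-maximal potency below 2 µM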;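 note: 0% = DMSO untreated growth and 100% = chloroquine plus artemisinin killed control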); settings: P. falciparum Dd2 in RBCs, LDH growth readout, 72 h; at 2 µM; stronger effect = higher value
[2] = HepG2 cytotoxicity, primary screen, cytotoxicity control for P. falciparum antimalarial project, cell-based, ATP luminescence (AID 2303;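 active = inhibition above 50%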;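 note: 0% = DMSO wells and 100% = digitonin-killed cells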); settings: HepG2 viability, 24-48 h, at 10 µM, stronger effect = higher value
[3] = biological target: L-lactate dehydrogenase (Plasmodium falciparum (isolate CDC / Honduras)) (UniProt Q27743); test: PfLDH activity inhibition – cell lysate, 3D7 strain, counter-screen for P. falciparum growth inhibition project (AID 2304);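 note: 0% = vehicle and 100% = reference inhibitor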; settings: P. falciparum 3D7 crude extract, LDH APAD/NBT absorbance; at 2 µM; stronger effect = higher value
[4] = inhibition of 3D7 malaria parasite growth – strain 3D7 (AID 2306);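 note: 0% = DMSO wells and 100% = chloroquine plus artemisinin control wells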; settings: P. falciparum 3D7 erythrocytic growth, LDH absorbance, 72 h; at 2 µM; stronger effect = higher value
[5] = biological target: Plasmodium falciparum protein kinase 6 (PK6, PF3D7_1337100) (UniProt Q8IDW1); test: PfPK6 kinase inhibitors, biochemical, TCAMS library (AID 1159586); settings: recombinant PfPK6, Kinase-Glo ATP depletion luminescence
[6] = biological target: Protein kinase 7 (PK7), Plasmodium falciparum 3D7 (PF3D7_0213400) (UniProt Q7YTF7); test: inhibition of Plasmodium PK7 catalytic activity – biochemical, TCAMS antimalarial set, Kinase-Glo luminescence (AID 1159587); settings: recombinant PfPK7, Kinase-Glo ATP depletion luminescence
[7] = biological target: Calcium-dependent protein kinase 4 (Plasmodium falciparum (isolate 3D7)) (UniProt Q8IBS5); test: PfCDPK4 kinase inhibitors, biochemical, TCAMS library (AID 1159588; cut-off not given, nearly all actives have IC50 up to about 0.91 µM); settings: recombinant PfCDPK4, Kinase-Glo ATP depletion luminescence
Sequence of Calcium-dependent protein kinase 4 (Plasmodium falciparum (isolate 3D7)) (Q8IBS5 whole entry, looked up): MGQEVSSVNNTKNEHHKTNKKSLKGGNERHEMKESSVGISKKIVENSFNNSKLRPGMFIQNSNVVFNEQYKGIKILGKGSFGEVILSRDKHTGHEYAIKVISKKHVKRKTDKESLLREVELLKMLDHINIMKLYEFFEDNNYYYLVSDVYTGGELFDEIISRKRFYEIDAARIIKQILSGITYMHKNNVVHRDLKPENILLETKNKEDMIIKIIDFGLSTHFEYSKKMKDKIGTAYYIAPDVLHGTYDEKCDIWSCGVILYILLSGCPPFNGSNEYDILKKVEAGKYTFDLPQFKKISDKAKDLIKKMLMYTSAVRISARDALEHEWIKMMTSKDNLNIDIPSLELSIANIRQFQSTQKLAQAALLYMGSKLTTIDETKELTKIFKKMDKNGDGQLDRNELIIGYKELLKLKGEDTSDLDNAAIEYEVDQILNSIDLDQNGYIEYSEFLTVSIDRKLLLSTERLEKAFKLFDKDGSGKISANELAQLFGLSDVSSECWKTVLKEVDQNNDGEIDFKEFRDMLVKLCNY

Sequence of Plasmodium falciparum protein kinase 6 (PK6, PF3D7_1337100) (Q8IDW1 1-305): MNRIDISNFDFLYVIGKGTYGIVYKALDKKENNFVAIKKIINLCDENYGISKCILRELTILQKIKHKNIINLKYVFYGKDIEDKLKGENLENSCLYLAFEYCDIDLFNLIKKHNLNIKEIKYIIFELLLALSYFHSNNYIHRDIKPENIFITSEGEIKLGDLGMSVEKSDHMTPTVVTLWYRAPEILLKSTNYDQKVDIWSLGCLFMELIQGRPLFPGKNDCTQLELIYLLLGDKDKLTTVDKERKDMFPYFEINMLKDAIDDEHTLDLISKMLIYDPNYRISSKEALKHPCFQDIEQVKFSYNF
Sequence of Protein kinase 7 (PK7), Plasmodium falciparum 3D7 (PF3D7_0213400) (Q7YTF7 1-343): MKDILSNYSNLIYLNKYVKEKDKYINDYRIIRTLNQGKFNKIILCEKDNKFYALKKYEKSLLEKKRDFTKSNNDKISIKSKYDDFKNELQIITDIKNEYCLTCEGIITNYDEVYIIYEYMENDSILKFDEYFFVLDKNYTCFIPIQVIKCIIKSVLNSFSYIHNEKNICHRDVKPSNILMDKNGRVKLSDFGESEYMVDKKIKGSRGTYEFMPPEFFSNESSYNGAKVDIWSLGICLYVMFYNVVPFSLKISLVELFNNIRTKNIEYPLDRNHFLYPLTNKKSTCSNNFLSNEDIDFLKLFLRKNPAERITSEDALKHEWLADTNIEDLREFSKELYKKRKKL
Sequence of L-lactate dehydrogenase (Plasmodium falciparum (isolate CDC / Honduras)) (Q27743 whole entry, looked up): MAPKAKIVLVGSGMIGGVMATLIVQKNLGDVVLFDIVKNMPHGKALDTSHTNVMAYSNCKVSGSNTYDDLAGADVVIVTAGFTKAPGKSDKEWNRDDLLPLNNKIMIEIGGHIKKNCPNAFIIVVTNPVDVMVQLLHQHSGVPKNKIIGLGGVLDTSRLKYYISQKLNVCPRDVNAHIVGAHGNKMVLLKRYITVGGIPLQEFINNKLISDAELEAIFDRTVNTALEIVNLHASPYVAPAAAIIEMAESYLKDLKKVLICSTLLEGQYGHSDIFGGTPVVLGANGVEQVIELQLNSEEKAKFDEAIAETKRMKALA

O=C(NCCCN1CCCCC1)c1cccc(Nc2nccc(Nc3ccc(Oc4ccccc4)cc3)n2)c1
active: growth inhibition [4] 96%
inactive: growth inhibition [1] 12% | inhibition [2] 47% | inhibition [3] 2% | outcome [5] | outcome [6] | outcome [7]

NCc1ccc(Nc2nccc(Nc3ccc(-c4ccccc4)cc3)n2)cc1
active: growth inhibition [1] 98% | growth inhibition [4] 101%
inactive: inhibition [2] 47% | inhibition [3] -1% | outcome [5] | outcome [6] | outcome [7]

CN1CCN(c2ccc(Nc3ncc(Cl)c(Nc4cccnc4C(N)=O)n3)cc2)CC1
inactive: inhibition [3] -1% | outcome [5] | outcome [6] | outcome [7]
active: growth inhibition [1] 97% | inhibition [2] 99% | growth inhibition [4] 95%

O=C(NCCN1CCCCC1)c1ccc(Nc2nccc(Nc3ccc(Oc4ccccc4)cc3)n2)cc1
active: growth inhibition [1] 91% | inhibition [2] 58% | growth inhibition [4] 101%
inactive: inhibition [3] -2% | outcome [5] | outcome [6] | outcome [7]

CN(C)CCN(C)Cc1ccc(-c2ccc3c(Nc4ccc(Oc5ccccc5)cc4)ccnc3c2)o1
inactive: inhibition [2] 5% | inhibition [3] -4% | outcome [5] | outcome [6] | outcome [7]
active: growth inhibition [1] 100% | growth inhibition [4] 100%

O=C(NCCCN1CCOCC1)c1cccc(Nc2nccc(Nc3ccc(Oc4ccccc4)cc3)n2)c1
active: growth inhibition [4] 98%
inactive: growth inhibition [1] 22% | inhibition [2] 34% | inhibition [3] -9% | outcome [5] | outcome [6] | outcome [7]

CC(C)(CNCCOc1ccc(Cl)cc1)c1nc(-c2ccc(Cl)c(O)c2)c(-c2ccnc(N)n2)[nH]1
inactive: growth inhibition [1] 19% | inhibition [2] 45% | inhibition [3] -6% | outcome [5] | outcome [6] | outcome [7]
active: growth inhibition [4] 97%

CN(C)Cc1ccc(-c2ccc3c(Nc4ccc(Oc5ccccn5)cc4)ccnc3c2)o1
inactive: inhibition [2] 18% | inhibition [3] 1% | outcome [5] | outcome [6] | outcome [7]
active: growth inhibition [1] 100% | growth inhibition [4] 101%

CNC(=O)c1ccccc1Nc1nc(Nc2ccc(C(=O)O)cc2)ncc1Cl
inactive: inhibition [3] -2% | outcome [5] | outcome [6] | outcome [7]
active: growth inhibition [1] 92% | inhibition [2] 60% | growth inhibition [4] 92%

CS(=O)(=O)CCNCc1cccc(-c2ccc3c(Nc4ccc(Oc5cccnc5)cc4)ccnc3c2)c1
active: growth inhibition [1] 99% | growth inhibition [4] 101%
inactive: inhibition [2] 27% | inhibition [3] 4% | outcome [5] | outcome [6] | outcome [7]

CCn1c(-c2nc(-c3ccnc(N4CCN(C)CC4)c3)cnc2N)nc2cc(S(C)(=O)=O)ccc21
inactive: inhibition [2] 44% | inhibition [3] -1% | outcome [5] | outcome [6] | outcome [7]
active: growth inhibition [1] 76% | growth inhibition [4] 101%

Cc1ccc(Nc2nccc(N(C)c3ccc4c(c3)nc(NC(=O)Cc3ccc(Cl)c(Cl)c3)n4C)n2)cc1S(N)(=O)=O
inactive: inhibition [3] 0% | outcome [5] | outcome [6] | outcome [7]
active: growth inhibition [1] 60% | inhibition [2] 71% | growth inhibition [4] 94%

COc1ccc(-c2cnc3ccc(NCCCO)nn23)cc1OC
active: growth inhibition [1] 90% | growth inhibition [4] 98%
inactive: inhibition [2] 9% | inhibition [3] -1% | outcome [5] | outcome [6] | outcome [7]

CN1CCN(CCCNCc2ccc(Nc3nccc(Nc4ccc(Oc5ccccc5)cc4)n3)cc2)CC1
active: growth inhibition [4] 100%
inactive: growth inhibition [1] 9% | inhibition [2] 17% | inhibition [3] 0% | outcome [5] | outcome [6] | outcome [7]

NC(=O)c1ccccc1Nc1nc(Nc2ccn[nH]2)ncc1Cl
active: growth inhibition [1] 93% | inhibition [2] 67% | growth inhibition [4] 96%
inactive: inhibition [3] -4% | outcome [5] | outcome [6] | outcome [7]

Cc1ccc(O)cc1Nc1ccnc2cc(-c3cccc(CNCCS(C)(=O)=O)c3)ccc12
active: growth inhibition [1] 100% | growth inhibition [4] 99%
inactive: inhibition [2] 9% | inhibition [3] 2% | outcome [5] | outcome [6] | outcome [7]

O=c1[nH]ccc2nc(N[C@@H]3CCNC3)nc(Nc3ccc4c(c3)S(=O)(=O)CC4)c12
active: growth inhibition [1] 99% | growth inhibition [4] 100%
inactive: inhibition [2] -4% | inhibition [3] -2% | outcome [5] | outcome [6] | outcome [7]

CN1CCC=C(C(=O)NCC(C)(C)c2nc(-c3ccc(Cl)c(O)c3)c(-c3ccncc3)[nH]2)C1
active: growth inhibition [1] 96% | growth inhibition [4] 96%
inactive: inhibition [2] 39% | inhibition [3] -1% | outcome [5] | outcome [6] | outcome [7]

Fc1cc(Cl)ccc1Nc1ccnc2cc(-c3ccc(CNCCN4CCOCC4)o3)ccc12
active: growth inhibition [1] 100% | growth inhibition [4] 101%
inactive: inhibition [2] 13% | inhibition [3] -2% | outcome [5] | outcome [6] | outcome [7]

CN(C)CCN(C)Cc1ccc(-c2ccc3c(Nc4ccc(Cl)cc4F)ccnc3c2)o1
inactive: inhibition [2] 20% | inhibition [3] 1% | outcome [5] | outcome [6] | outcome [7]
active: growth inhibition [1] 76% | growth inhibition [4] 100%

c1ccc(Oc2ccc(Nc3ccnc4cc(-c5ccc(CNCCN6CCOCC6)o5)ccc34)cc2)cc1
inactive: inhibition [2] 20% | inhibition [3] -3% | outcome [5] | outcome [6] | outcome [7]
active: growth inhibition [1] 99% | growth inhibition [4] 99%

CC(C)(CNC(=O)[C@H]1CCCN1)c1nc(-c2ccc(Cl)c(O)c2)c(-c2ccncc2)[nH]1
active: growth inhibition [1] 95% | growth inhibition [4] 86%
inactive: inhibition [2] -11% | inhibition [3] -1% | outcome [5] | outcome [6] | outcome [7]

COc1ccc(Nc2ncc3c(-c4cccc(NC(=O)Cc5cccc(O)c5)c4)c[nH]c3n2)cc1OC
active: growth inhibition [1] 96% | growth inhibition [4] 101%
inactive: inhibition [2] 44% | inhibition [3] -6% | outcome [5] | outcome [6] | outcome [7]

CC(C)(CN)c1nc(-c2ccc(Br)c(O)c2)c(-c2ccncc2)[nH]1
inactive: inhibition [2] 31% | inhibition [3] 0% | outcome [5] | outcome [6] | outcome [7]
active: growth inhibition [1] 97% | growth inhibition [4] 96%

Cc1nc(-c2cccc(Nc3ccnc4cc(-c5nccs5)ccc34)c2)no1
inactive: inhibition [2] 37% | inhibition [3] -2% | outcome [5] | outcome [6] | outcome [7]
active: growth inhibition [1] 90% | growth inhibition [4] 99%

CC(C)(C)CNCC(C)(C)c1nc(-c2ccc(Cl)c(O)c2)c(-c2ccncc2)[nH]1
active: growth inhibition [1] 98% | growth inhibition [4] 101%
inactive: inhibition [2] 42% | inhibition [3] 5% | outcome [5] | outcome [6] | outcome [7]

CN(C)CCOc1ccc(-c2cc(-c3ccnc(N)n3)c(-c3ccc(Cl)c(O)c3)o2)cc1
inactive: inhibition [2] 14% | inhibition [3] 5% | outcome [5] | outcome [6] | outcome [7]
active: growth inhibition [1] 91% | growth inhibition [4] 101%

c1ccc(Oc2ccc(Nc3ccnc(Nc4ccc5cn[nH]c5c4)n3)cc2)cc1
active: growth inhibition [4] 94%
inactive: growth inhibition [1] 33% | inhibition [2] 6% | inhibition [3] -7% | outcome [5] | outcome [6] | outcome [7]

COc1ccc(CNCC(C)(C)c2nc(-c3ccc(Cl)c(O)c3)c(-c3ccncc3)[nH]2)cc1
active: growth inhibition [1] 99% | inhibition [2] 76% | growth inhibition [4] 101%
inactive: inhibition [3] 1% | outcome [5] | outcome [6] | outcome [7]

CC(C)(CNC(=O)C1CCN(CCOc2ccc(F)c(F)c2)CC1)c1nc(-c2ccc(Cl)c(O)c2)c(-c2ccncc2)[nH]1
active: growth inhibition [4] 101%
inactive: growth inhibition [1] 19% | inhibition [2] 41% | inhibition [3] -1% | outcome [5] | outcome [6] | outcome [7]

CC(C)(CNCc1ccc(Cl)c(Cl)c1)c1nc(-c2ccc(Cl)c(O)c2)c(-c2ccncc2)[nH]1
inactive: inhibition [2] 43% | inhibition [3] -3% | outcome [5] | outcome [6] | outcome [7]
active: growth inhibition [1] 97% | growth inhibition [4] 101%

CN(C)CCNCc1ccc(-c2ccc3c(Nc4ccc(Oc5ccccc5)cc4)ccnc3c2)o1
active: growth inhibition [1] 99% | growth inhibition [4] 100%
inactive: inhibition [2] 19% | inhibition [3] 2% | outcome [5] | outcome [6] | outcome [7]

CS(=O)(=O)CCNCc1cccc(-c2ccc3c(Nc4cc(O)c(Cl)cc4F)ccnc3c2)c1
inactive: inhibition [2] 9% | inhibition [3] -7% | outcome [5] | outcome [6] | outcome [7]
active: growth inhibition [1] 100% | growth inhibition [4] 101%
